Inconclusive results are not listed. Entries that show only a call come without a potency. Active and inactive are the calls of the source. The call rests on the fitted dose curve; tested in HEK293 reporter line.
Assay: qHTS for Inhibitors of the Functional Ribonucleoprotein Complex (vRNP) of Lassa (LASV) Arenavirus: LASV Primary Screen - GLuc reporter signal (AID 1347082); further: nearly all actives have a fitted effect of over 60% in size
Conditions: LASV minigenome vRNP, Gaussia luciferase reporter; series mostly up to 57.5 µM
Potency means the concentration at half of the fitted maximal effect.

Row | SMILES | Potency
1 | CC1(C)S[C@@H]2[C@H](NC(=O)[C@H](N)c3ccccc3)C(=O)N2[C@H]1C(=O)O | inactive
2 | O[C@@H](CNC[C@H](O)[C@H]1CCc2cc(F)ccc2O1)[C@@H]1CCc2cc(F)ccc2O1 | inactive
3 | CC(C)(C(=O)O)c1ccc(C(O)CCCN2CCC(C(O)(c3ccccc3)c3ccccc3)CC2)cc1 (stereo not drawn) | inactive
4 | Cc1nccn1CC1CCc2c(c3ccccc3n2C)C1=O (stereo not drawn) | inactive
5 | CC(C)C(=O)Nc1ccc([N+](=O)[O-])c(C(F)(F)F)c1 | inactive
6 | Cc1[nH]cnc1CN1CCc2c(c3ccccc3n2C)C1=O | inactive
7 | OCCN1CCN(CCCN2c3ccccc3Sc3ccc(C(F)(F)F)cc32)CC1 | inactive
8 | O[C@@H]1CO[C@H]2[C@@H]1OC[C@@H]2O | inactive
9 | CN(C/C=C/C#CC(C)(C)C)Cc1cccc2ccccc12 | inactive
10 | CC(C)(C#N)c1cc(Cn2cncn2)cc(C(C)(C)C#N)c1 | inactive
11 | Cc1cccc(Nc2ccccc2C(=O)O)c1C | inactive
12 | C[C@]12CC[C@@H]3c4ccc(O)cc4C[C@@H](CCCCCCCCCS(=O)CCCC(F)(F)C(F)(F)F)[C@H]3[C@@H]1CC[C@@H]2O (stereo partly drawn) | inactive
13 | Nc1ccc(O)c(C(=O)O)c1 | inactive
14 | CCOC(=O)[C@H](CCc1ccccc1)N[C@@H](C)C(=O)N1Cc2cc(OC)c(OC)cc2C[C@H]1C(=O)O | inactive
15 | OCCN1C[C@H](O)[C@@H](O)[C@H](O)[C@H]1CO | inactive
16 | Nc1[nH]c(=O)ncc1F | inactive
17 | CN(C)C(=O)C(CCN1CCC(O)(c2ccc(Cl)cc2)CC1)(c1ccccc1)c1ccccc1 | inactive
18 | CCCCc1oc2ccc(NS(C)(=O)=O)cc2c1C(=O)c1ccc(OCCCN(CCCC)CCCC)cc1 | inactive
19 | CC1=C(C(=O)O)N2C(=O)[C@@H](NC(=O)[C@H](N)c3ccccc3)[C@H]2SC1 | inactive

Row | SMILES | Potency
20 | CC/C(=C(\c1ccccc1)c1ccc(OCCN(C)C)cc1)c1ccccc1 | inactive
21 | O=c1[nH]cc(F)c(=O)[nH]1 | inactive
22 | COc1cc2c(c(OC)c1OC)-c1ccc(OC)c(=O)cc1[C@@H](NC(C)=O)CC2 | inactive
23 | O=C(CCCCCCC(=O)Nc1ccccc1)NO | inactive
24 | Cc1cn([C@H]2C=C[C@@H](CO)O2)c(=O)[nH]c1=O | inactive
25 | CC(C)C1CCC(C(=O)N[C@H](Cc2ccccc2)C(=O)O)CC1 (stereo partly drawn) | inactive
26 | CN1CCC[C@@H]1Cc1c[nH]c2ccc(CCS(=O)(=O)c3ccccc3)cc12 | inactive
27 | CCOC(=O)C1=C(C)NC(C)=C(C(=O)OC)C1c1cccc(Cl)c1Cl (stereo not drawn) | inactive
28 | NC(=O)N/N=C/c1ccc([N+](=O)[O-])o1 | inactive
29 | COc1cc2ncnc(Nc3ccc(F)c(Cl)c3)c2cc1OCCCN1CCOCC1 | inactive
30 | CCN(CC)CCCC(C)Nc1ccnc2cc(Cl)ccc12 (stereo not drawn) | inactive
31 | COC(=O)Nc1nc2ccc(C(=O)c3cccs3)cc2[nH]1 | inactive
32 | Cc1cn[nH]c1 | inactive
33 | O=C1OCCN1/N=C/c1ccc([N+](=O)[O-])o1 | inactive
34 | CC(=O)O[C@@]12CO[C@@H]1C[C@H](O)[C@@]1(C)C(=O)[C@H](O)C3=C(C)[C@@H](OC(=O)[C@H](O)[C@@H](NC(=O)OC(C)(C)C)c4ccccc4)C[C@@](O)([C@@H](OC(=O)c4ccccc4)[C@H]21)C3(C)C | inactive
35 | Cc1ccc(C(=O)c2cc(O)c(O)c([N+](=O)[O-])c2)cc1 | inactive
36 | CCN(CC)C(=S)SSC(=S)N(CC)CC | 193 nM (active)
37 | Cn1c(=O)c2c(ncn2CC(O)CO)n(C)c1=O (stereo not drawn) | inactive
38 | CCCNC(=O)NS(=O)(=O)c1ccc(Cl)cc1 | inactive

Reference: PubChem BioAssay (NCATS)
